KLK7 zymogen act: activates the human kallikrein-7 zymogen; AID 652039; activation, % at 7 µM; purified proKLK7, EDANS-DABCYL substrate fluorescence; 100% is mature enzyme control, 0% vehicle; 0.9% of 370,000 active; P49862;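 active means activation above the mean of all tested compounds plus 3 SD, computed per campaign excluding outliers beyond control limits, cut at about 13% in these data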
Target sequence (P49862 whole entry, looked up): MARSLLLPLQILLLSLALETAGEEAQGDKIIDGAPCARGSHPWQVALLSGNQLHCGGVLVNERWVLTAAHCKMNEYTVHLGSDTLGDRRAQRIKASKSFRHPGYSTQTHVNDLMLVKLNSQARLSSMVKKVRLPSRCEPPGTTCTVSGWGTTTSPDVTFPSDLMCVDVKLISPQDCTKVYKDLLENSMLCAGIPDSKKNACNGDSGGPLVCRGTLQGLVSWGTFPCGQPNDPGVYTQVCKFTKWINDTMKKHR
ADAM10 inh: ADAM10 inhibition, QFRET primary screen; AID 720582; 0.62% of 370,000 active; inhibition, % at 7 µM; recombinant ADAM10, EDANS/DABCYL FRET peptide cleavage, 3 h; O14672;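 active means inhibition above a per-campaign cutoff equal to the mean of compounds falling between control-based bounds plus 3 SD, cut at about 20% in these data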;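 further: 0% = DMSO wells while the 100% control is not disclosed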
ADAM17 inh: inhibitors of human ADAM17 | inhibition, % at 6.95 µM | AID 720648 | recombinant ADAM17, EDANS/DABCYL FRET peptide cleavage | 0.83% of 370,000 active | P78536;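 active means inhibition above the mean of compounds lying between control limits plus 3 SD, set per campaign, cut at about 8.5% in these data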;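 further: 0% = DMSO-only wells as the low control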
NR3A LBD binder: NR3A (human) ligand-binding domain modulation; NR3A LBD differential scanning fluorimetry, Tm shift; 0% = protein alone, 100% = glycine-bound protein; Tm shift relative to glycine control, % at 25 µM; 2.5% of 340,000 active;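 active means melting temperature shift of at least 10% of the positive control shift, at one fixed dose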
rCAG RNA binder: molecules binding r(CAG) RNA repeats; r(CAG) RNA repeat, TO-PRO-1 dye displacement fluorescence; 1.3% of 370,000 active; inhibition, % at 3 µM; AID 651821;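 active means inhibition above the plate cutoff, the mean of all test compounds on that plate plus 3 SD, cut at about 35% in these data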;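 further: 0% = DMSO alone and 100% = 100 µM mitoxantrone as full dye displacement; higher means more dye released from RNA so lower well fluorescence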
AHR act: activators of human aryl hydrocarbon receptor; AHR-responsive luciferase reporter cells, luminescence; P35869; 2.5% of 320,000 active; AID 2796; activation, % at 5 µM; in the data active means activation above about 47%;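 further: 0% = vehicle wells and 100% = reference agonist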
ADAM10 confirm: confirmation of inhibitors of human ADAM10; shares compounds with ADAM10 inh; ADAM10 QFRET peptide cleavage, EDANS fluorescence; inhibition, % at 6.95 µM; 1% of 2,100 active; AID 743208;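 active means inhibition above about 20% chosen separately for each screening run, limit read from the data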;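 further: 0% = DMSO wells and 100% = marimastat wells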
ADAM17 ctr: ADAM17 inhibition, counter-screen for ADAM10 exosite hits; shares compounds with ADAM10 inh; ADAM17 QFRET peptide cleavage, EDANS fluorescence; inhibition, % at 6.95 µM; 0.5% of 2,100 active;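 active means mean triplicate inhibition above the solvent-only control wells' mean plus 3 SD, cut at about 12% in these data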;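 further: 0% = DMSO wells and 100% = marimastat wells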
ADAM10 ctr: counter-screen for ADAM17 exosite inhibitors: inhibitors of human ADAM10. 47% of 2,900 active. recombinant ADAM10, EDANS/DABCYL FRET peptide cleavage, 3 h. shares compounds with ADAM17 inh. inhibition, % at 6.95 µM;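 active means mean inhibition over the triplicate runs exceeds the activity threshold set in the earlier primary screen, cut at about 20% in these data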;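 further: 0% = DMSO wells and 100% = marimastat wells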
ADAM17 confirm: confirmation of inhibitors of human ADAM17 | inhibition, % at 6.95 µM | shares compounds with ADAM17 inh | 65% of 2,900 active | recombinant ADAM17, EDANS/DABCYL QFRET peptide cleavage | AID 743257;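 active means mean inhibition across replicates above the hit cutoff set in the primary screen, cut at about 8.5% in these data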;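 further: 0% = DMSO wells and 100% = marimastat wells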
* hit, by the source's call; i = inactive; . = not tested or not shown. Hits are enriched below; roughly 7% of the tested compounds scored in any of these assays.

SMILES	KLK7 zymogen act	ADAM10 inh	ADAM17 inh	NR3A LBD binder	rCAG RNA binder	AHR act	ADAM10 confirm	ADAM17 ctr	ADAM10 ctr	ADAM17 confirm
COc1ccc(C)cc1NC(=O)CNC(c1ccccc1)c1ccc(C)cc1 (centres undefined)	0.3	4.2	-1.9	0.0	2.9	11.9	.	.	.	.
O=c1c2ccccc2[nH]c(=S)n1CCCN1CCN(c2ccccc2)CC1	-0.1	3.8	0.8	.	-4.3	4.4	.	.	.	.
COc1ccc(-c2noc(C3CCCN(C(=O)NC4CCC(C)CC4)C3)n2)cc1 (centres undefined)	0.6	-3.3	-0.7	.	0.1	.	.	.	.	.
Cc1cc(SCC(=O)Nc2cccc(S(=O)(=O)NC3=NCCCCC3)c2)c(C)cc1Br	0.4	14.8	11.5*	-0.7	1.5	0.4	.	.	27.6*	17.9*
COc1ccc(C(=O)c2c3ccccc3[n+]([O-])n2CCCN)cc1	0.6	-66.3	-17.5	1.0	5.6	13.2	.	.	.	.
COC(=O)[C@]12C[C@H](CC(=O)N3CCSCC3)C(=O)N(Cc3ccccc3)C1=C[C@H](C(C)C)O[C@@H]2C1CC1	0.1	-1.0	-2.0	.	1.3	.	.	.	.	.
Cc1nc2cc[nH]n2c(=O)c1CCc1ccccc1	0.7	-25.4	-13.8	.	0.8	.	.	.	.	.
CN(CC(=O)Nc1cccc(F)c1)C(=O)/C=C/c1cn(Cc2ccccc2)nc1-c1cccnc1	1.0	8.4	1.4	-0.3	-1.3	10.6	.	.	.	.
O=C(Nc1ccccc1)OCCOc1ccc(Cl)cc1Cl	0.7	32.3*	12.4*	-3.5	-0.4	.	4.9	2.2	28.3*	15.2*
O=C(N[C@@H](Cc1cccnc1)C(=O)N1CCC[C@H]1C(=O)NCCc1ccccc1Cl)c1cccs1	-0.3	2.0	-0.9	.	0.3	.	.	.	.	.
O=C(NNC(=O)c1cc(-c2ccccc2)nc2ccccc12)Nc1cccc(Cl)c1	-0.8	24.9*	10.2*	25.6*	31.7	-1.4	18.8	7.0	31.1*	21.0*
CCOC(=O)[C@]12CCCCC/C=C\1N(Cc1ccc(OC)cc1)C(=O)[C@H]2CC(=O)NCCCCc1ccccc1	0.0	17.3	8.5	.	3.4	.	.	.	.	.
CC1CCN(S(=O)(=O)c2ccc3c(c2)c(=O)c(C(=O)NCc2ccco2)cn3C)CC1	0.2	-2.9	0.0	-11.3	3.1	1.5	.	.	.	.
CCOc1ccccc1NC(=O)CSc1nnc2ccc(-c3ccccn3)nn12	0.1	-28.7	-3.3	-2.1	3.4	15.9	.	.	.	.
CCc1cccc(CC)c1NC(=O)COC(=O)CC1c2ccccc2CCN1S(=O)(=O)c1ccc(F)cc1 (centres undefined)	0.9	23.0*	14.0*	-3.1	5.1	4.1	2.2	0.5	6.0	2.2
Cc1c(O)ccc(C(=O)COc2ccccc2F)c1O	-0.7	22.0*	12.3*	35.3*	6.7	10.4	0.5	0.2	27.3*	11.6*
N#Cc1c(N)n(CCOC(=O)c2cccc(Br)c2)c2nc3ccccc3nc12	-22.5	-268.4	-85.1	5.4	14.8	2.0	.	.	.	.
COc1cc(OC)cc(C(=O)NC2CCN(CC(=O)Nc3cccc4ccccc34)CC2)c1	1.0	11.8	11.6*	2.3	1.9	6.4	.	.	-4.8	1.8
COc1ccc(-c2sc3cc(OC)c(OC)cc3c2-c2ccc(O)cc2)cc1	-6.5	-51.7	-16.4	3.4	12.7	18.2	.	.	.	.
CCOc1ccc(OCC)c(NC(=O)C2CCCN(S(=O)(=O)c3cccs3)C2)c1 (centres undefined)	0.3	28.4*	11.8*	-0.6	-1.1	.	0.0	-0.8	1.0	0.1
CC(C)Cn1c(N)c(C(=O)COC(=O)c2ccncc2)c(=O)n(C)c1=O	0.4	-1.2	-0.8	0.3	0.2	0.1	.	.	.	.
CC(O)(c1ccccc1)c1nc(-c2cc3ccccc3o2)cs1 (centres undefined)	0.6	25.7*	8.7*	.	2.4	.	12.7	3.6	29.9*	14.7*
COc1cc(/C=N\NC(=O)c2ccc(Cl)cc2)ccc1Oc1ccc([N+](=O)[O-])cn1	-0.5	23.7*	10.9*	-1.3	4.3	-6.1	3.8	0.6	14.6	7.8
Nc1ccc2c(c1)Cc1cc(N)c(Cl)cc1-2	-0.5	27.2*	12.1*	8.6	6.5	.	9.0	5.3	-4.8	4.3
COCCOC(=O)c1c(C)n(C)c2ccc(OC(=O)c3c(OC)cccc3OC)cc12	0.3	20.7*	10.2*	1.6	0.4	23.0	5.5	1.4	13.0	9.1*
SMILES	KLK7 zymogen act	ADAM10 inh	ADAM17 inh	NR3A LBD binder	rCAG RNA binder	AHR act	ADAM10 confirm	ADAM17 ctr	ADAM10 ctr	ADAM17 confirm
COc1cc(C(c2c(C)[nH][nH]c2=O)c2c(C)[nH][nH]c2=O)cc([N+](=O)[O-])c1O	-0.3	20.3*	10.3*	0.6	0.4	8.8	5.3	0.1	3.3	0.4
CCOc1ccc(NC(=O)c2ccc(F)cc2F)cc1	1.4	1.5	-3.5	2.4	-4.4	-7.9	.	.	.	.
O=C(COC(=O)c1ccc(Cl)c(S(=O)(=O)N2CCCCCC2)c1)Nc1ccccc1	0.1	20.0*	10.1*	6.0	4.3	3.7	12.0	3.3	48.7*	27.0*
Cc1ccccc1CN(CC(=O)Nc1cccc([N+](=O)[O-])c1)S(=O)(=O)c1ccc(Cl)cc1	0.7	21.3*	9.7*	6.0	9.2	3.5	8.1	2.9	35.1*	19.4*
Cc1ccc(NC(=O)NNC(=O)Cn2nc(-c3ccccc3)c(-c3ccccc3)c(C#N)c2=O)cc1	-0.3	20.4*	19.7*	1.3	15.7	3.6	7.8	3.0	14.2	15.3*
Cc1c(C)c2ccc(OCC(=O)N[C@@H](Cc3ccccc3)C(=O)O)cc2oc1=O	0.4	i	-185.5	-3.1	13.9	-0.8	.	.	.	.
COc1ccc(NC(=O)c2cc(S(=O)(=O)N(Cc3ccccc3)c3ccccc3)ccc2Cl)cn1	-0.3	20.0*	9.6*	-1.5	8.3	3.6	9.2	2.5	23.0*	11.9*
CN(Cc1ccccc1)C(=O)c1ccc(NC(=O)Cc2cccc(NC(=O)C3CCCN(C(=O)CCc4ccccc4)C3)c2)cc1 (centres undefined)	1.6	24.1*	13.6*	-2.4	9.5	-0.8	3.1	1.9	24.4*	13.6*

Screening data as filed in PubChem BioAssay.
